A selection: hits, their analogues and other compounds. The true share with any hit is near 1.6%.
KCNQ2 pot – KCNQ2 (rat) channel potentiation; O88943; CHO-K1 KCNQ2, FluxOR thallium flux fluorescence; hits give high values; 310,000 tested, 0.54% active; B-score at 10 µM;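 active = fluorescence ratio B-score at least 3 SD of library B-scores, with initial fluorescence B-score within 3 of them, cut at about 5.3 in these data; same plate scores as AID 2156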;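 also: B-score of peak minus minimum over baseline fluorescence ratio after K+ and Tl+ stimulus; positive B-score means potentiation of KCNQ2 with more thallium influx and brighter signal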
KCNQ2 inh – inhibitors of rat KCNQ2 potassium channel; CHO-K1 KCNQ2, FluxOR thallium flux, 20 min; hits give low values; AID 2156; B-score at 10 µM; 310,000 tested, 1.1% active; O88943;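 active = fluorescence ratio B-score at most minus 3 library SDs, with starting brightness B-score within 2 library SDs, cut at about -5.5 in these data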
Kir21 confirm – confirmation of mouse Kir2.1 potassium channel inhibitors. Kir2.1-expressing cells, FluxOR thallium flux fluorescence; hits give low values. shares compounds with KCNQ2 pot. Tl flux remaining, % of negative control (hits give low values), % at 10 µM. 2,300 tested, 41% active;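 active = Primary-screen hit whose thallium flux fell at least 3 control SD below untreated wells in both duplicates, with normal baseline fluorescence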
Target sequence (P35561 whole entry, looked up): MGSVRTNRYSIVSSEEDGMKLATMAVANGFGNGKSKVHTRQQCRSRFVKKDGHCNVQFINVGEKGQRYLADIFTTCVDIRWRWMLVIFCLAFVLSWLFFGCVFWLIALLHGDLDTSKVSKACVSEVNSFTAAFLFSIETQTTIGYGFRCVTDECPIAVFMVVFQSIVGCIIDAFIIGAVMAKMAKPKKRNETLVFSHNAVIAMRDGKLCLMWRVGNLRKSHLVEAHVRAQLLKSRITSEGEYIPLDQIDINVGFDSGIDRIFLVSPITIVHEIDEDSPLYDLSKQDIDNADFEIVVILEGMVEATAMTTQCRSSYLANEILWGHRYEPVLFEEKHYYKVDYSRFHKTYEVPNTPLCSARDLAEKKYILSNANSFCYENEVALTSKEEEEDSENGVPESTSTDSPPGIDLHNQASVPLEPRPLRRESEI
HEK293 ctr – parental HEK293 activity in Kir2.1 inhibitor counter-screen | shares compounds with KCNQ2 pot | parental HEK293 cells, FluxOR thallium flux fluorescence; 0% = unstimulated blank wells | FluxOR signal as % of negative control (100 = no effect), % at 10 µM | 2,300 tested, 19% active | AID 2105;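 active = dye signal at least 3 control SD above or below untreated wells in both duplicates, raw fluorescence within 3, either direction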;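 also: percent is based on the flux ratio of peak minus minimum fluorescence over baseline F0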
CHO-K1 Tl ctr – parental CHO-K1 activity in KCNQ2 potentiator counter-screen; activity increase over 3SD of controls, % at 10 µM; AID 2282; shares compounds with KCNQ2 pot; 1,200 tested, 43% active; parental CHO-K1 cells, FluxOR thallium flux fluorescence; zero = vehicle mean+3SD, 100% = vehicle-minus-blank window;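 active = signal rise of at least 3 SD above the untreated control mean, in both duplicate wells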;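 also: counter screen of KCNQ2 potentiator hits so any rise reflects channel-independent effects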
KCNQ1 sel pot – tests whether KCNQ2 potentiators also act on human KCNQ1 | shares compounds with KCNQ2 pot | CHO KCNQ1 stable, FluxOR thallium flux fluorescence; beyond 3SD, as % of vehicle-control signal | activation over 3SD threshold, % at 10 µM | 1,200 tested, 28% active | AID 2283;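 active = fluorescence ratio rise of at least 3 SD of vehicle wells above their mean, in both replicate wells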
KCNQ2 pot confirm – rat KCNQ2 channel potentiator confirmation. shares compounds with KCNQ2 pot. 1,200 tested, 68% active. CHO-KCNQ2 cells, FluxOR thallium flux fluorescence. potentiation, less the hit threshold, % at 10 µM;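 active = fluorescence ratio rising 3 SD or more over the vehicle control mean in both replicates, plus primary screen hit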;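 also: peak minus minimum thallium fluorescence divided by baseline after K/Tl stimulus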
Kir21 spec – tests whether KCNQ2 potentiators also affect mouse Kir2.1. shares compounds with KCNQ2 pot. HEK293 Kir2.1, FluxOR thallium flux fluorescence. activity over 3SD threshold, % at 10 µM. 1,200 tested, 2% active;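 active = fluorescence ratio rise of at least 3 SD above the vehicle-control mean, seen in both replicates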
KCNQ2 W236L MoA – potentiates the retigabine-insensitive rat KCNQ2 W236L mutant channel. CHO KCNQ2-W236L, automated patch clamp current. shares compounds with KCNQ2 pot. 940 tested, 10% active. current increase over 3SD of negative controls (%), hits give high values, % at 25 µM;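 active = current increase at least 3 SD of the untreated controls above them in both duplicate recordings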
Each line names hits and unclear results; the compound was inactive in the other large screens (follow-up assays come after a bar, where shown).

Cc1ccc2c(C)c(C(=O)NCc3ccc(S(N)(=O)=O)cc3)oc2c1C	none
C=CCn1c(COc2ccccc2)nnc1SCc1ccc(C#N)cc1	none (no result: KCNQ2 pot) | Kir21 confirm 45% | HEK293 ctr 69%
COc1cc(CNCc2cccc3ccccc23)cc(OC)c1	none (no result: KCNQ2 pot)
Cc1cccn2c(NC(=O)c3cccs3)c(-c3ccccc3)nc12	none (no result: KCNQ2 pot)
CN(c1ccccc1)c1nc(N)c([N+](=O)[O-])c(NCc2ccccc2)n1	none (no result: KCNQ2 pot)
CCN(CC)CCN1C(=O)C(O)=C(C(=O)c2ccc(C)o2)C1c1ccccn1 (centres undefined)	none (no result: KCNQ2 pot)
O=C(CCC1CCCCC1)Nc1ccccc1-c1ccccc1	KCNQ2 pot 12 | Kir21 confirm inactive | HEK293 ctr inactive | CHO-K1 Tl ctr 38 | KCNQ1 sel pot inactive | KCNQ2 pot confirm 74 | Kir21 spec inactive | KCNQ2 W236L MoA inactive
Cc1ccc(S(=O)(=O)N2c3ccccc3OCC2c2ccccc2)cc1 (centres undefined)	none (no result: KCNQ2 pot)
Nc1nc(-c2cccnc2)nc2sc3c(c12)CCCC3	none
COc1cccc(-c2ccc(NC(=O)C3CCCN(Cc4cnc(C)n4C)C3)cc2)c1 (centres undefined)	none (no result: KCNQ2 pot)
O=C(Nc1nnc(-c2ccc(Br)cc2)o1)c1ccco1	KCNQ2 pot 17 | Kir21 confirm inactive | HEK293 ctr inactive | CHO-K1 Tl ctr inactive | KCNQ1 sel pot inactive | KCNQ2 pot confirm 19 | Kir21 spec inactive | KCNQ2 W236L MoA inactive
O=C(COn1nnc2ccc(Cl)cc21)Nc1ccc(F)cc1	none (no result: KCNQ2 pot)
CC(=O)C(Sc1nc(N2CCOCC2)nc(N2CCOCC2)n1)C(=O)Nc1ccccc1 (centres undefined)	KCNQ2 pot 6 | Kir21 confirm inactive | HEK293 ctr inactive | CHO-K1 Tl ctr 10 | KCNQ1 sel pot inactive | KCNQ2 pot confirm 12 | Kir21 spec inactive | KCNQ2 W236L MoA inactive
CCOC(=O)C1=C(C)NC(C)=C(C(=O)OCC)C1/C=C/c1ccccc1OC	none
COc1ccc(CNCC(O)COc2ccc(C(C)(C)c3ccccc3)cc2)cc1 (centres undefined)	none (no result: KCNQ2 pot) | Kir21 confirm 41.0% | HEK293 ctr 65.0%
CC(C)(C)OC(=O)NCCc1nnc(SCc2cccc(Cl)c2)o1	none (no result: KCNQ2 pot) | Kir21 confirm 26% | HEK293 ctr inactive
CCOC(=O)COc1nc2c(c(-c3ccco3)c1C#N)CCc1ccccc1-2	KCNQ2 pot 10 | Kir21 confirm inactive | HEK293 ctr inactive | CHO-K1 Tl ctr 48 | KCNQ1 sel pot 84 | KCNQ2 pot confirm inactive | Kir21 spec inactive | KCNQ2 W236L MoA inactive
O=C1CN(C(=O)c2ccccc2Br)C(c2ccc(F)cc2)c2cc(F)ccc2N1 (centres undefined)	none (no result: KCNQ2 pot)
CCN(c1ccccc1)S(=O)(=O)c1ccc(F)c(C(=O)O)c1	none
Cc1ccc(NC(=O)C[n+]2cc(-c3ccccc3)n3c2CCC3)cc1	none
O=C(COC(=O)c1nc(Cl)ccc1Cl)c1ccc[nH]1	none
O=c1c2cc(Br)ccc2nc(-c2ccc(Cl)cc2)n1O	KCNQ2 pot 17 | Kir21 confirm inactive | HEK293 ctr 566% | CHO-K1 Tl ctr inactive | KCNQ1 sel pot 41 | KCNQ2 pot confirm 93 | Kir21 spec 15 | KCNQ2 W236L MoA inactive
Cc1cccc(N(C(=O)c2csnn2)C(C(=O)NCc2ccccc2)c2ccc(C)o2)c1 (centres undefined)	none (no result: KCNQ2 pot)
CC(C)(C)C(=O)N1c2ccccc2CCc2ccccc21	none (no result: KCNQ2 pot)
CCc1nnc(N/N=C\c2ccc(OC(C)=O)c(OC)c2)n1N	none
CC1CN(C(=O)CCC(=O)NCc2ccc(F)cc2)c2ccccc2S1 (centres undefined)	none (no result: KCNQ2 pot)
O=C(CSc1nnc(-c2ccccn2)n1Cc1ccco1)c1ccc(Cl)cc1	none (no result: KCNQ2 pot)
Fc1ccc(Cn2cccc2C2=NC(c3ccccc3)CO2)cc1 (centres undefined)	none (no result: KCNQ2 pot)
OCC1(Cc2ccc(F)cc2F)CCCN(Cc2ccc(Cl)cc2)C1 (centres undefined)	none (no result: KCNQ2 pot) | Kir21 confirm 56.0% | HEK293 ctr inactive
COc1ccccc1NC(=O)CN(Cc1ccco1)C(=O)c1ccc(=O)[nH]c1	none (no result: KCNQ2 pot)
